Results on 13 molecules are retold here after the supplement of paper PMC5940239.

For experiment [1], the system named is Madurella mycetomatis MM55. The note with it: 7 days.
Experiment [2] deals with Madurella mycetomatis MM55. The experiment is described as follows: IC90; higher = less potent. The note with it: 7 days.
In experiment [3] the test system is Madurella mycetomatis MM55. Put plainly: percent growth relative to solvent control; higher = less inhibition, active = 20 or less. The settings on record: 100 µM; 7 days.

Molecules are shown by their SMILES.

Regarding `COc1ccccc1OCCCCn1c(C2CC2)nc2ccccc21`, the IC50 in experiment [1] was found to be 52.1 µM. For the same molecule, the IC90 in experiment [2] was 92.7 µM. Besides, in experiment [3], the percent growth is 2.84% (active).
As for `CCCCCCCCCCCCCCCCOP(=O)([O-])OCC[N+](C)(C)C`, the IC50 in experiment [1] is 59.3 µM. Further, the IC90 in experiment [2] worked out at 90.8 µM. The percent growth in experiment [3] is -0.857% (active).
The like results for `CCCn1nnc(NC(=O)COc2ccc(C3CCCCC3)cc2)n1` were, in that order, 65.8 µM, 94.3 µM and 2.18% (active).
In experiment [1], `CNc1nnc(Sc2cnn(-c3ccccc3)c(=O)c2Cl)s1` showed an IC50 of 54.9 µM. The molecule also gave an IC90 in experiment [2] of 90.8 µM. The percent growth in experiment [3] was -0.261% (active).
Turning to `C[C@H](C(N)=O)N1CCCC[C@H]1c1ccc(OCc2cccc(F)c2)cc1`, the IC50 in experiment [1] is 64.2 µM. For the same molecule, in experiment [2], the IC90 was 94.4 µM. Further, the percent growth in experiment [3] was 2.85% (active).
`COc1cc(NC(C)CCCN)c2ncccc2c1` (centres undefined) had an IC50 in experiment [1] of 64.5 µM. In experiment [2], this molecule came in with an IC90 of 92.8 µM. Besides, in experiment [3], the percent growth is 0.211% (active).
With `CC(C)NCC(=O)Nc1cccc(C(=O)Nc2cccc(C(F)(F)F)c2)c1`, in experiment [1], the IC50 stood at 62 µM. In experiment [2], this molecule came in with an IC90 of 93.7 µM. In experiment [3], the percent growth is 2.17% (active).
The molecule `c1ccc(-c2[nH]c3ccccc3c2C(c2ccccn2)N2CCCC2)cc1` (centres undefined) registered an IC50 in experiment [1] of 34.8 µM. Besides, the IC90 in experiment [2] stood at 94.6 µM. In addition, the percent growth in experiment [3] is 5.96% (active).
In the case of `COc1ccc(-c2cnc3cnc(-c4cccc(OC(C)C)c4)cn23)cc1`, in experiment [1], the IC50 came to 43.6 µM. Further, the IC90 in experiment [2] was 95 µM. Further, the percent growth in experiment [3] is 6.18% (active).
For `CN1CCCN(C(c2ccccc2)c2ccc(Cl)cc2)CC1` (centres undefined), in that order: 10.2 µM, 18.6 µM and 2.74% (active).
`O=C(Nc1nnc(-c2ccc(Cl)s2)o1)c1ccc(Cl)s1`: in experiment [1], the IC50 was 54.3 µM. In addition, the IC90 in experiment [2] turned out to be 93.7 µM. In addition, the percent growth in experiment [3] is 3.26% (active).
The like results for `Cc1cc(C)c2cc(C(=O)NC3CCCCCCC3)[nH]c2c1` were, in that order, 64.9 µM, 94.3 µM and 2.52% (active).
For the molecule `COc1cc2ncnc(NC3CCN(Cc4ccccc4)CC3)c2cc1OC`, the IC50 in experiment [1] was determined as 66.6 µM. Moreover, the IC90 in experiment [2] is 92.3 µM. In addition, the percent growth in experiment [3] was -1.64% (active).
